Results filed as inconclusive are left out. The source made the active and inactive calls. Rule for the calls, unless noted: active = hit-call score of the fitted dose curve at least 0.9, where 1 is the maximum; inconclusive = response in the unintended direction; inactive = score below 0.9.
Key:
[1] = target: human Peroxisome Proliferator-activated Receptor alpha (PPARa), PPARA (gene 5465) (UniProt Q07869); experiment: ATG_PPARa_TRANS: Attagene TRANS-FACTORIAL HepG2 Assay for human Peroxisome Proliferator-activated Receptor alpha (PPARa) (AID 2283001);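 for AC50: potency for gain of reporter signal over DMSO so agonist or activator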
human Peroxisome Proliferator-activated Receptor alpha (PPARa), PPARA (gene 5465), sequence (Q07869 whole entry, looked up): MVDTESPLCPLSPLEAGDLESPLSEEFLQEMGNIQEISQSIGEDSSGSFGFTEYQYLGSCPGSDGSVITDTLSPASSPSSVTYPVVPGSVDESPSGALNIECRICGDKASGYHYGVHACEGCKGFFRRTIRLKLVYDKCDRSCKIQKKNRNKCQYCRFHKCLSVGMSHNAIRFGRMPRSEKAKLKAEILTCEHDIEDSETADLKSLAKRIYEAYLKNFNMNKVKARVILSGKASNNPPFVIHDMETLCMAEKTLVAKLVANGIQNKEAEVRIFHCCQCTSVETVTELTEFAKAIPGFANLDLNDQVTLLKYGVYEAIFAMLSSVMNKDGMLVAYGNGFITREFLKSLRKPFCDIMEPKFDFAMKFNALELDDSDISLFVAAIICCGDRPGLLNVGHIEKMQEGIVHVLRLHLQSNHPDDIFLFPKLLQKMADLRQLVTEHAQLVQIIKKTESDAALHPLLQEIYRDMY
In short: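 HepG2, transient MRTU transfection, 24 h treatment. RT-PCR → FAM labelling → capillary electrophoresis. Fit vs DMSO, positive direction.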

[2] = read-out: Intercellular Adhesion Molecule 1 (ICAM1), ICAM1 (gene 3383); experiment: BSK_3C_ICAM1: BioMAP Diversity Plus: 3C Assay for Intercellular Adhesion Molecule 1 (ICAM1) Biomarker Activity (AID 2283003; active = hit-call score of the fitted dose curve at least 0.9, where 1 is the maximum; inactive = score below 0.9); details: primary human endothelial cells (HUVEC); actives raise or lower the signal
In short: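 ELISA readout of ICAM1 in human umbilical vein endothelial cells in the 3C system, taken 24 h post-dose. Gain or loss of signal versus DMSO was fitted in both directions, with SRB total-protein staining run in parallel.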

[3] = target: human Retinoic Acid Receptor beta (RARb), RARB (gene 5915) (UniProt P10826); experiment: ATG_RARb_TRANS: Attagene TRANS-FACTORIAL HepG2 Assay for human Retinoic Acid Receptor beta (AID 2283004)
human Retinoic Acid Receptor beta (RARb), RARB (gene 5915), sequence (P10826 whole entry, looked up, the tested form may be a part): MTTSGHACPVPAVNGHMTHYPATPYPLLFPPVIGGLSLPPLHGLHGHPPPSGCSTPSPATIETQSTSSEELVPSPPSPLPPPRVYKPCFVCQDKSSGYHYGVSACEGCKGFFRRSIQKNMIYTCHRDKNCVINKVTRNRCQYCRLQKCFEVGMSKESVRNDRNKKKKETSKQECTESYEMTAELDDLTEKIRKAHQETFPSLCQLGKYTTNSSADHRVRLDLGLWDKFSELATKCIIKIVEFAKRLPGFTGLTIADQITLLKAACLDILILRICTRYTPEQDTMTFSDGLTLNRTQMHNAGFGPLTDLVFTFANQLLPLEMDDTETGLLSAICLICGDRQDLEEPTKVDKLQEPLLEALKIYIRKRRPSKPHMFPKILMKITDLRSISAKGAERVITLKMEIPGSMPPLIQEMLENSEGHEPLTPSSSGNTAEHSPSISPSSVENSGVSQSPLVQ
In short: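 Fluorescent capillary-electrophoresis detection of GAL4-UAS reporter mRNA defines the endpoint, with induction over DMSO-treated wells scored as activity. Transiently transfected human hepatoma HepG2 cells expressing exogenous NR–Gal4 proteins are exposed to test chemicals for 24 h.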

[4] = BSK_3C_Proliferation: Cell Proliferation Assessment in the BioMAP Diversity Plus: 3C Assay (AID 2283006; active = hit-call score of the fitted dose curve at least 0.9, where 1 is the maximum; inactive = score below 0.9;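 for AC50: potency may reflect either rise or fall in cell number versus DMSO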); details: primary human endothelial cells (HUVEC)
In short: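 Proliferation as total protein: sulforhodamine B (0.1%) stain of TCA-fixed subconfluent human umbilical vein endothelial cells, absorbance 560 nm, 48 h after dosing. Activity fitted in both directions against DMSO baseline.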

[5] = target: Peroxisome proliferator-activated receptor gamma (Homo sapiens) (UniProt P37231); experiment: ATG_PPARg_TRANS: Attagene TRANS-FACTORIAL HepG2 Assay for human Peroxisome Proliferator-activated Receptor-gamma (PPARg) (AID 2283007)
Peroxisome proliferator-activated receptor gamma (Homo sapiens), sequence (P37231 whole entry, looked up): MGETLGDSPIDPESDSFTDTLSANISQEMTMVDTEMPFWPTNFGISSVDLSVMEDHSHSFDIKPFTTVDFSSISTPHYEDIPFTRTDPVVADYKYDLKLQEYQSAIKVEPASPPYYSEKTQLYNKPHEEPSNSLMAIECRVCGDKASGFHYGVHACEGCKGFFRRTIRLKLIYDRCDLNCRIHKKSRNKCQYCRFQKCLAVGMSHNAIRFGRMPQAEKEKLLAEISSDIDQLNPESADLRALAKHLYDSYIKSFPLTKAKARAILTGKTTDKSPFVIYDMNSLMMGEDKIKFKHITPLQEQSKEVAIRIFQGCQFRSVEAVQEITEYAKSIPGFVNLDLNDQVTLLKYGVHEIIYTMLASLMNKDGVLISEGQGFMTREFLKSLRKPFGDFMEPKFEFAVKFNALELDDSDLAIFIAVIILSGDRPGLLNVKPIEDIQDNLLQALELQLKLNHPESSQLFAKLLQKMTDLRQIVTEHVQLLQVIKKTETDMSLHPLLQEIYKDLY
In short: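 Multiplexed reporter transcription units in HepG2, 24 h dosing, reporter transcripts quantified by fluorescent RT-PCR and capillary electrophoresis. Increase over DMSO scored.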

[6] = target: Nuclear receptor subfamily 1 group I member 2 (Homo sapiens) (UniProt O75469); experiment: ATG_PXR_TRANS: Attagene TRANS-FACTORIAL HepG2 Assay for human Pregnane X Receptor (PXR) (AID 2283008)
Nuclear receptor subfamily 1 group I member 2 (Homo sapiens), sequence (O75469 whole entry, looked up, the tested form may be a part): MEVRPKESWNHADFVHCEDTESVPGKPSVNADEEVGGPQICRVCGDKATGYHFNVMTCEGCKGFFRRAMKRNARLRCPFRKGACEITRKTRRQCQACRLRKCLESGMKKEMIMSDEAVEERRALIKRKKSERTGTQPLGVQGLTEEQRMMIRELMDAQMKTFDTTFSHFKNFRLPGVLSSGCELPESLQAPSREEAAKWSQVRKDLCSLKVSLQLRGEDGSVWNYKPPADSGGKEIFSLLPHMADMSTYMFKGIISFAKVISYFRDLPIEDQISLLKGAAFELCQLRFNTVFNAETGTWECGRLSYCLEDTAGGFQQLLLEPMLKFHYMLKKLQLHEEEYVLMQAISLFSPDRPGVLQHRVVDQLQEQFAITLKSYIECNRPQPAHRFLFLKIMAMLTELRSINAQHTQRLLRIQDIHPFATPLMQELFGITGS
In short: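 Transactivation by exogenous PXR–GAL4 fusion measured as reporter transcript induction after 24 h compound treatment of transfected human HepG2 cells. Read-out via RT-PCR and capillary electrophoresis of labelled fragments, fitted upward relative to DMSO.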

[7] = target: human RAR-related Orphan Receptor beta (RORb), RORB (gene 6096) (UniProt Q92753); experiment: ATG_RORb_TRANS: Attagene TRANS-FACTORIAL HepG2 Assay for human RAR-related Orphan Receptor beta (RORb) (AID 2283010)
human RAR-related Orphan Receptor beta (RORb), RORB (gene 6096), sequence (Q92753 whole entry, looked up, the tested form may be a part): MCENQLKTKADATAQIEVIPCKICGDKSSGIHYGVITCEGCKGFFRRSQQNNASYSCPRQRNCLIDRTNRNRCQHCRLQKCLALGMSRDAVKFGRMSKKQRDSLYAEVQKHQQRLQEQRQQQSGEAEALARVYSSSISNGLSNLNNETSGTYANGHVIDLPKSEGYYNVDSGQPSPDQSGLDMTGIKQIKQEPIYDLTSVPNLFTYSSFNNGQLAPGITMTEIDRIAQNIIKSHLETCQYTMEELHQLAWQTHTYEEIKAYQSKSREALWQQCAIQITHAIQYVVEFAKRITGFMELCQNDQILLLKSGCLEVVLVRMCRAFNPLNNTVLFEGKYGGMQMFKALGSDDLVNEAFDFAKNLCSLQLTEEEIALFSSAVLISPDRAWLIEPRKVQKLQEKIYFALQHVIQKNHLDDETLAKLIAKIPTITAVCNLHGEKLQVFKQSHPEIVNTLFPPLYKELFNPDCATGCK
In short: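 Read-out is reporter mRNA induction, quantified by RT-PCR with fluorescent capillary electrophoresis, 24 h post-dose in transiently transfected HepG2 expressing exogenous NR-Gal4 chimera. Activity fitted upward versus DMSO.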

[8] = target: Retinoic acid receptor alpha (Homo sapiens) (UniProt P10276); experiment: ATG_RARa_TRANS: Attagene TRANS-FACTORIAL HepG2 Assay for human Retinoic Acid Receptor alpha (RARa) (AID 2283005)
Retinoic acid receptor alpha (Homo sapiens), sequence (P10276 whole entry, looked up, the tested form may be a part): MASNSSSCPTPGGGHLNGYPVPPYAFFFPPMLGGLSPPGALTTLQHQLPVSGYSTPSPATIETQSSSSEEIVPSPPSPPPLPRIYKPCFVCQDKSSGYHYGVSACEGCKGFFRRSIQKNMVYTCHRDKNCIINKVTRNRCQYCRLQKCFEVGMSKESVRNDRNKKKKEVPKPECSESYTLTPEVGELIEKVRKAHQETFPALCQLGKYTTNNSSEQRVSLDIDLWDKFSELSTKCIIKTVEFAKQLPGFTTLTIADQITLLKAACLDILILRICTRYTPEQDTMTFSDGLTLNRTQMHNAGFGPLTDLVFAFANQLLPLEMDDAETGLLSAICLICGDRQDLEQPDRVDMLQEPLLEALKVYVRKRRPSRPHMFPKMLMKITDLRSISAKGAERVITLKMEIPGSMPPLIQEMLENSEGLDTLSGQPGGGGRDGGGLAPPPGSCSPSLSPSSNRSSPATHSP
In short: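 HepG2 transiently transfected with multiplex GAL4-UAS reporter units including a human RARa–GAL4 chimera; 24 h compound exposure. Reporter mRNA quantified by RT-PCR, 6-FAM labeling and capillary electrophoresis; gain of signal versus DMSO.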

[9] = target: human Retinoic Acid Receptor gamma (RARg), RARG (gene 5916) (UniProt P13631); experiment: ATG_RARg_TRANS: Attagene TRANS-FACTORIAL HepG2 Assay for human Retinoic Acid Receptor gamma (RARg) (AID 2283009)
human Retinoic Acid Receptor gamma (RARg), RARG (gene 5916), sequence (P13631 whole entry, looked up, the tested form may be a part): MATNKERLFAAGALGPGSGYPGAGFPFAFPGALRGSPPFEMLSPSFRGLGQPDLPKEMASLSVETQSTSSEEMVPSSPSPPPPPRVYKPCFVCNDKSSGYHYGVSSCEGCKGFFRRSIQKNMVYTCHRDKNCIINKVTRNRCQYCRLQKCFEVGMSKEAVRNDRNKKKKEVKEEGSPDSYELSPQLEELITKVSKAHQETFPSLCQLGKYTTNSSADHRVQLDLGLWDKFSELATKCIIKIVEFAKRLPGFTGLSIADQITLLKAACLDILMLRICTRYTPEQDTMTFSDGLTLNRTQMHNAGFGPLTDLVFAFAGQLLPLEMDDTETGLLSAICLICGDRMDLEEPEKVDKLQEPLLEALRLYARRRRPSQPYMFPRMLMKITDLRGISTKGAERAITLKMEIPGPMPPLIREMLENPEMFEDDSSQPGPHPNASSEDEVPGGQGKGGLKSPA
In short: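 Transactivation of exogenous RARg-Gal4 fusion measured as reporter transcript induction after 24 h in transfected HepG2 cells. RNA reverse-transcribed, amplified, fluorescently labeled and resolved by capillary electrophoresis; increase relative to DMSO.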

[10] = target: human Peroxisome Proliferator-activated Receptor delta (PPARd), PPARD (gene 5467) (UniProt Q03181); experiment: ATG_PPARd_TRANS: Attagene TRANS-FACTORIAL HepG2 Assay for human Peroxisome Proliferator-activated Receptor delta (PPARd) (AID 2283002)
human Peroxisome Proliferator-activated Receptor delta (PPARd), PPARD (gene 5467), sequence (Q03181 whole entry, looked up, the tested form may be a part): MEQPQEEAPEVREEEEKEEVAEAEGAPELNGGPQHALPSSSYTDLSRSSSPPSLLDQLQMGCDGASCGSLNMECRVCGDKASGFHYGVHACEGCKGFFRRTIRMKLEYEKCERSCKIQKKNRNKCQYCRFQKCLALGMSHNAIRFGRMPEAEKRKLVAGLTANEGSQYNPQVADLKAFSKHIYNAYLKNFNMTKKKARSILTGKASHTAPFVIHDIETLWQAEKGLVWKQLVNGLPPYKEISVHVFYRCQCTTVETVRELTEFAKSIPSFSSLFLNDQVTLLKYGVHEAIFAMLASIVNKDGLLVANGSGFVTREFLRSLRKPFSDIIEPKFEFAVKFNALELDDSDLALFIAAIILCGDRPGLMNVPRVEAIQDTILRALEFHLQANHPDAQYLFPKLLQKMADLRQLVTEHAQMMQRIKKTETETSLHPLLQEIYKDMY
In short: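 Fluorescence from capillary electrophoresis of labelled RT-PCR reporter fragments gives the signal; DMSO sets baseline. Cells: HepG2 transiently carrying GAL4-UAS reporter units plus chimeric nuclear receptor-Gal4 proteins, exposed to chemicals for 24 h.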

Measured: AC50

C=CC(C)(O)CCC=C(C)C (stereo unspecified)
not listed: [8] | [9] | [10]
inactive: all other assays above

O=C(O)CNc1ccccc1
active: [6] 27.3 µM
not listed: [2] | [4] | [10]
inactive: all other assays above

CC(C)=CCCC(C)CC(=O)O (stereo unspecified)
inactive: [1] | [10] | [6]

O=C1CCCC=CCCCCCCCCCC1
inactive: [1] | [10]
active: [6] 10.3 µM

Cc1occc(=O)c1OC(=O)C(C)C
inactive: [1] | [10] | [7]

O=C1c2ccccc2C(=O)c2c(O)ccc(O)c21
active: [4] 2.95 µM | [5] 8.37 µM | [6] 8.69 µM
not listed: [7] | [10]
inactive: all other assays above

CC(=O)Nc1ccc(C(=O)CCl)cc1
active: [1] 2.66 µM | [2] 8.45 µM | [4] 6.13 µM
inactive: [3] | [6]

COC(C)(C)CC(C)=O
inactive: [1] | [10] | [6]

OCC(O)c1ccccc1 (stereo unspecified)
inactive: [1] | [10] | [6] | [7]

CN1C(=O)c2ccccc2C1=O
inactive: [1] | [10] | [9]

CCCCCCCCc1ccc(S(=O)(=O)O)cc1
active: [5] 23.6 µM
not listed: [2] | [4] | [10]
inactive: all other assays above

CC1(C)C(=O)N(Cl)C(=O)N1Br
inactive: [1] | [3] | [8] | [5]

CCCC(C)C(O)CC (stereo unspecified)
inactive: [1] | [3] | [8] | [5] | [6] | [9]

O=C1OC(=O)c2c(Br)c(Br)c(Br)c(Br)c21
inactive: [1] | [10] | [6] | [9]

CC(=O)CC(=O)Nc1ccccc1
inactive: [1] | [10] | [6] | [7]

Nc1c(Cl)cc(Cl)cc1[N+](=O)[O-]
active: [6] 16.5 µM
inactive: [1] | [10] | [9]

CN(C)C(=O)Nc1ccc(Oc2ccc(Cl)cc2)cc1
inactive: [1] | [2] | [4]
active: [5] 17.4 µM | [6] 26.6 µM

CC=Cc1ccc(OCC)c(O)c1
active: [6] 53.6 µM
inactive: [1] | [2] | [4]

C=C(C)CNCC
active: [6] 54.6 µM
inactive: [1] | [10] | [9]

CC(C)c1ccccc1O
inactive: [1] | [10] | [6] | [9]

C=C(C)[C@H]1CC=C(C)C(=O)C1
active: [5] 68.7 µM
inactive: [1] | [2] | [4] | [6]

NCc1ccco1
inactive: [1] | [10] | [6] | [9] | [7]

Cc1ccc(S(N)(=O)=O)cc1
inactive: [1] | [3] | [8] | [6] | [9]

CCC(C)S (stereo unspecified)
inactive: [1] | [10] | [6]

Cc1cc(CCC(=O)OCCOCCOCCOC(=O)CCc2cc(C)c(O)c(C(C)(C)C)c2)cc(C(C)(C)C)c1O
active: [5] 24.2 µM | [6] 23.3 µM
not listed: [7] | [10]
inactive: all other assays above

COC(CC(C)CCCC(C)(C)O)OC (stereo unspecified)
inactive: [1] | [3] | [8] | [6]

CCCCCCCCCCCCCCN(CCO)CCO
inactive: [1] | [3] | [8] | [6] | [9]

CCCCOC(=O)CCCCCCCC(=O)OCCCC
inactive: [1] | [2] | [4] | [6]

CC1(C)COCN1
inactive: [1] | [3] | [8] | [6]

CCCSc1ccc2nc(NC(=O)OC)[nH]c2c1
inactive: [1] | [10] | [6]

Oc1c(Cl)cc(Cl)c(Cl)c1Cc1c(O)c(Cl)cc(Cl)c1Cl
active: [1] 11.1 µM | [2] 27.1 µM | [4] 2.22 µM | [6] 5.79 µM
inactive: [3] | [8] | [9] | [7]

OCCc1ccccc1
inactive: [1] | [3] | [8] | [6]

COC(=O)Nc1ccc(Cl)c(Cl)c1
inactive: [1] | [10] | [6]

OCC#CCO
inactive: [1] | [3] | [8] | [5]

C=C(C)C(=O)OCCOCCOCCOC(=O)C(=C)C
inactive: [1] | [2] | [4] | [5] | [6]

CC(=O)O[C@H]1C[C@@H]2CC[C@@]1(C)C2(C)C
inactive: [1] | [3] | [8] | [6] | [9]

CCCC1O[C@@H]2C[C@H]3[C@@H]4CCC5=CC(=O)C=C[C@]5(C)[C@H]4[C@@H](O)C[C@]3(C)[C@]2(C(=O)CO)O1 (stereo partly specified)
active: [6] 1.36 µM
inactive: [1] | [3] | [5] | [9]

CC(O)C1CCCCC1 (stereo unspecified)
inactive: [1] | [8] | [5] | [9]

CC(C)NCC(O)COc1ccc(CC(N)=O)cc1 (stereo unspecified)
inactive: [1] | [8] | [5] | [6] | [7]

Source: PubChem BioAssay (EPA / NIEHS)
